# CHO-K1 Ca ag = counter-screen for M1 agonists: effect in parental CHO-K1 cells. Fluo-8 calcium fluorescence; scaled to maximal ATP response, vehicle zero. activation, % at 3 µM. actives 0.48% (n = 360,000); in the data active means activation above about 15%;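 further: untransfected CHO-K1 host cells lacking M1 receptor as counterscreen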
# M1 PAM = positive allosteric modulators of human M1 muscarinic receptor; P11229; CHO-K1 hM1, Fluo-8 calcium fluorescence, ACh EC20; 0% = ACh EC20, 100% = maximal ACh; activation, % at 3 µM; actives 0.088% (n = 360,000); AID 588819; in the data active means activation above about 19%, passing the limit was not always enough
# Target sequence (P11229 whole entry, looked up): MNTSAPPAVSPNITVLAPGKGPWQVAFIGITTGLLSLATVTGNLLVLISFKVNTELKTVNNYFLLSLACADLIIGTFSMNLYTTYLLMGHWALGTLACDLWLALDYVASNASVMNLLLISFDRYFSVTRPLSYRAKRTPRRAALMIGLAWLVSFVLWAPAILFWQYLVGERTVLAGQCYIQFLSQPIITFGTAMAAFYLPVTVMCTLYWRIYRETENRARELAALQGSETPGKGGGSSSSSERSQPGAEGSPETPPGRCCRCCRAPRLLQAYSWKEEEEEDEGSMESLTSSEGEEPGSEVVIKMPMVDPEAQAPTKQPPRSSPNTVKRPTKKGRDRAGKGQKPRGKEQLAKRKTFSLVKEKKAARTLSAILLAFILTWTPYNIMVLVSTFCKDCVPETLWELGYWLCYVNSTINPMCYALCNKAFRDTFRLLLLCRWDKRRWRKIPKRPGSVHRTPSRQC
# CHO-K1 Ca PAM = nonselective activator or artifact in parental CHO-K1 calcium assay; ATP EC20, Fluo-8 calcium fluorescence; 0% at ATP EC20, 100% at ATP max; actives 0.02% (n = 360,000); activation, % at 3 µM; AID 602247;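 active means activation above the run cutoff, the mean activation of all test compounds plus 3 SD, cut at about 40% in these data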;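 further: peak over basal fluorescence ratio in a 140 s read after ATP addition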
# CHO-K1 Ca antag = M1 antagonist counterscreen hit in parental CHO-K1 cells | inhibition, % at 3 µM | actives 0.6% (n = 360,000) | ATP-induced calcium, Fluo-8 fluorescence;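 active means inhibition above a per-plate cutoff, the plate's mean sample inhibition plus 3 SD, cut at about 24% in these data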;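 further: 0% = DMSO plus EC80 ATP and 100% = DMSO alone without ATP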
# M1 antag = antagonists of human M1 muscarinic receptor. P11229. CHO-K1 hM1, Fluo-8 calcium fluorescence, ACh EC80 antagonist. actives 1.3% (n = 360,000). inhibition, % at 3 µM;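 active means percent inhibition above its own plate's cutoff, namely the mean of that plate's compound wells plus 3 SD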;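 further: peak over basal fluorescence ratio during 140 s after agonist addition; 0% = ACh EC80 plus DMSO and 100% = DMSO alone without agonist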
# M1 ag = human M1 muscarinic receptor agonism; P11229; CHO-K1 hM1, Fluo-8 calcium fluorescence, agonist mode; 0% DMSO, 100% acetylcholine EC100; activation, % at 3 µM; actives 0.33% (n = 360,000); AID 588814;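 active means activation above the run's mean compound activation plus 3 SD, cut at about 16% in these data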;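 further: peak over basal fluorescence ratio within a 140 s kinetic read after compound addition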
# Starred values were filed as active, the others as inactive. Rows were chosen to be rich in hits. Some 2.4% of all compounds tested hit in one or more screens of this group.
SMILES,CHO-K1 Ca ag,M1 PAM,CHO-K1 Ca PAM,CHO-K1 Ca antag,M1 antag,M1 ag
CCCCCC[N+](C)(C)CC/C=C1/c2ccccc2Sc2ccc(Cl)cc21,0,-24,-3,2,99*,-7
COc1ccc(C(C(=O)NC2CCCC2)N(C(=O)c2ccoc2C)c2cc(C)cc(C)c2)cc1 (stereo not drawn),-1,5,1,3,-5,-9
CC1(C)CC(NC(=S)NC(=O)c2cc(Br)ccc2Cl)CC(C)(C)N1,0,11,-4,2,-5,22*
O=C(CSc1nnnn1C1CC2CCC1C2)Nc1ccnc2ccccc12 (stereo not drawn),13,-16,2,37*,32*,6
COc1ccc(CC(=O)NCc2n[nH]c(=S)n2-c2cccc(Cl)c2)cc1,0,6,13,-15,0,-3
Cc1ccc(C)c(OCCC(=O)OCC(=O)NCc2ccccc2)c1,0,10,-8,0,-10,-2
Fc1ccc(CCNC(=S)Nc2ccc(F)c(Cl)c2)cc1,15,-18,-2,25*,4,-8
CC(C)CCC(C)NC(=O)CN1C(=O)NC(C)(c2ccc3ccccc3c2)C1=O (stereo not drawn),2,13,-4,-2,-5,25*
COc1ccc(CCN2CC(=O)NC(=O)C2)cc1OC,1,-4,27,-11,-1,-4
COc1cc(C2NC(=O)c3ccccc3O2)ccc1OC(C)C (stereo not drawn),-1,12,-10,25*,-2,0
CN(C)S(=O)(=O)N1CCC(Oc2cccc(C(=O)NC3CCCCCC3)c2)CC1,15*,-9,-6,17,22,1
COc1ccc(/C=C/C(=O)OCC(=O)NC2CCCC(C)C2C)cc1S(=O)(=O)N1CCOCC1 (stereo not drawn),2,10,16,-10,-10,-2
CCCCCCCCCCOC(=O)Cn1c(COc2ccc(Cl)cc2)[n+](C)c2ccccc21,13,-20,14,1,43*,-4
O=C(NCCc1ccccc1)c1ccc(Cl)c(S(=O)(=O)N2CCCC2)c1,13,8,-6,-3,-8,1
CN(C)/C=N/NC(=O)C1Cc2c(ccc3ccccc23)O1 (stereo not drawn),16*,7,18,0,-11,-4
CCOC(=O)c1cnc(Nc2nc3ccccc3o2)nc1CN1CCN(C)CC1,0,6,1,-2,-9,-3
Brc1ccccc1OCCCN1CCCCCC1,1,-2,22,-21,0,-8
CCOC(=O)C1(Cc2cccc(OC)c2)CCN(C/C=C/c2ccc(OC)cc2)CC1,4,-30,-13,20,33*,-13
COC(=O)c1ccc(CSc2nnc(NC(=O)C3CCCO3)s2)cc1 (stereo not drawn),1,11,13,-11,-12,2
CC[n+]1c(/C=C2\Sc3ccccc3N2C)ccc2cccc(C)c21,19*,-11,8,31*,54*,22*
CCCCCCCSc1nnc(N)s1,0,6,19,-6,-3,-4
CCOc1ccc(-c2c(C(=O)N/N=C/c3ccsc3)nnn2-c2nonc2N)cc1,7,9,22,-21,-8,28*
CCOC(=O)C1CCCN(CC(=O)Nc2cccc(C(C)=O)c2)C1 (stereo not drawn),1,8,19,-10,-3,-3
Cc1sc2nc(CSC(C)C(=O)Nc3cc(S(C)(=O)=O)ccc3Cl)[nH]c(=O)c2c1C (stereo not drawn),1,2,-5,-17,-7,-6
Cc1ccccc1C1c2[nH]c3ccccc3c2CCN1CCCn1cccn1 (stereo not drawn),1,-23,23,-15,91*,-7
SMILES,CHO-K1 Ca ag,M1 PAM,CHO-K1 Ca PAM,CHO-K1 Ca antag,M1 antag,M1 ag
Cc1ccc(C(=O)/C=C/NCc2ccc(F)cc2)cc1,0,15,-6,25*,-9,1
CCOC(=O)c1sc(NC(=O)c2ccc(S(=O)(=O)N(CC)CC)cc2)nc1C,1,3,0,1,-3,-1
COCCC(=O)NC1CCCc2c1cnn2-c1cccc(C)c1C (stereo not drawn),1,-2,-4,-3,-1,-4
COC(=O)c1[nH]c2ccc(Cl)cc2c1NC(=O)CCN1CCN(C2CCCCC2)CC1,0,-20,7,-3,62*,-6
CCCCc1nc(NCCN2CCOCC2)c(C#N)c2c1COC(C)(C)C2,0,13,-6,25*,-20,2
CN(C)CC#CCOC(c1ccccc1)c1ccccc1,0,-20,-6,-12,80*,7
CN(C)CCCNc1nc(N)c([N+](=O)[O-])c(NCc2ccccc2)n1,0,-22,3,2,52*,-10
O=[N+]([O-])c1cccc(-c2cc3cccc[n+]3cc2-c2cccc([N+](=O)[O-])c2)c1,0,5,14,-4,1,-10
CN(C)CCC(=O)N1c2ccccc2Sc2ccc(Cl)cc21,0,-34,10,8,99*,-13
Cc1onc(-c2c(F)cccc2Cl)c1C(=O)Nc1cc(S(=O)(=O)N2CCCCC2)ccc1O,4,-21,-19,26*,47*,-3
COc1ccc(CN2CCC(Oc3ccc(C(=O)NCc4ccccn4)cc3)CC2)c(F)c1,5,-23,10,-6,71*,-2
COc1ccc(C(=O)O)cc1S(=O)(=O)NCCCN1CCCC1=O,0,0,-8,25*,-20,-1
CC(=O)c1c(COC(=O)c2ccco2)nc2ccccc2[n+]1[O-],4,5,16,-13,-20,-1
CCCCC(=O)N1CCCC(C(=O)OCC)C1 (stereo not drawn),0,-7,7,3,1,26*
O=S1(=O)CC(N2CCCCC2)CN1Cc1ccc(F)cc1 (stereo not drawn),1,15,4,9,-15,-5
Cc1cccc(S(=O)(=O)NC(=O)C2(C)CCN2C(=O)c2ccccc2)c1 (stereo not drawn),0,9,8,-2,-13,-4
C=CCn1c(=O)/c(=C/c2ccc(Cl)cc2)s/c1=C(\C#N)c1nnc2n1CCCCC2,0,-6,4,-10,-4,-5
CC(=O)c1cccc(NC(=O)c2ccc(S(=O)(=O)N3CCCC3)cc2)c1,2,-15,-16,-6,25*,-11
CSc1cccc(CN2CCCC(C(=O)Nc3cccc(-n4cccn4)c3)C2)c1 (stereo not drawn),1,-11,-4,3,19,-3
